Assay results reported in PubChem BioAssay (Tox21).
Results filed as inconclusive are left out. Unmarked numbers belong to inactive results. Calls come from the whole dose curve; as a rule, active = well fitted cell-killing curve with a large enough effect in the repeat runs; inconclusive = weak or mixed curves; inactive = flat fitted curve, though single readings scatter.

Assay: qHTS assay to identify small molecule antagonists of the TGF-beta/Smad signaling pathway - cell viability counter screen (AID 1346824); note: nearly all actives have a fitted effect of over 50% in size
Details: SBE-bla HEK293T viability, CellTiter-Glo luminescence; series mostly up to 76.8 µM; viability change, negative = cytotoxic: at the top concentration
Excerpt: U.S. Tox21 Program National Center for Advancing Translational Sciences [NCATS] NIH Chemical Genomics Center [NCGC] U.S. Environmental Protection Agency [EPA] National Institutes of Environmental Health Sciences [NIEHS] National Toxicology Program [NTP] U.S. Food and Drug Administration [FDA] Tox21 Assay Overview: Transforming growth factor beta (TGF-beta) superfamily consists of a large number of structurally related dimeric proteins that act as hormones or local mediators in regulating a wide range of biological functions. This superfamily includes TGF-betas themselves, the bone morphogenetic proteins (BMPs) and the activins. These ligands induce oligomerization of serine/threonine receptor kinases and phosphorylate the cytoplasmic signaling molecules of Smad protein family. CellSensor SBE-bla HEK 293T cell line (Life Technologies, Carlsbad, CA), responsive to TGF-beta was used to screen Tox21 10K compound library for identification of agonists/antagonists of the Smad signaling pathway. This cell line contains a beta-lactamase reporter gene under control of the Smad binding element (SBE) stably integrated into HEK 293T cells. Also cytotoxicity of the compounds was tested in parallel by measuring the cell viability using CellTiter-Glo assay system in the same wells.
Tox21 Assay Protocol Summary: SBE-bla HEK 293T cells were dispensed at 4,000/well in 5 uL of assay medium into black wall/clear-bottom 1536-well plates using a Multidrop Combi (ThermoFisher Scientific, Waltham, MA) dispenser. After the assay plates were incubated at 37 C and 5% CO2 for an overnight, 23 nL of compounds dissolved in DMSO, positive controls or DMSO only was transferred to the assay plate by a Pintool station (Kalypsys, San Diego, CA). Compound transfer was followed by the addition of 1 uL of 0.25 ng/mL TGF-beta1 or assay buffer using two separate tips of Flying Reagent Dispenser (FRD, Aurora Discovery, San Diego, CA). The assay plates were incubated at 37 C and 5% CO2 for 5 hr. One uL of LiveBLAzer B/G FRET substrate (Life Technologies) was added using a Flying Reagent Dispenser (FRD, Aurora Discovery, San Diego, CA) and the plates were incubated at room temperature for 2 hr. Fluorescence intensity (405 nm excitation, 460 nm and 530 nm emissions) was measured using an Envision plate reader (PerkinElmer, Shelton, CT). For cytotoxicity read, 4 uL of CellTiter-Glo reagent (Promega Corporation, Madison, WI) was added to each well of the assay plates using FRD. After 30 min incubation at room temperature, the luminescence intensity was measured using ViewLux plate reader (PerkinElmer).
% is set by controls: 0 for no effect and ±100 for the full control effect.

| Compound | viability change, negative = cytotoxic |
| --- | --- |
| NS(=O)(=O)c1cc(C2(O)NC(=O)c3ccccc32)ccc1Cl (stereo not given) | 5.04% [at 35.3 µM] |
| NC(=O)Nc1nc2ccccc2[nH]1 | 8.95% |
| COC(=O)C1=C(C)NC(C)=C(C(=O)OCC(C)=O)C1c1ccccc1[N+](=O)[O-] (stereo not given) | 5.04% [at 35.3 µM] |
| C=C(C)C1CC=C(C)C(O)C1 (stereo not given) | -1.54% |
| CCn1c(=O)c2c(nc(/C=C/c3ccc(OC)c(OC)c3)n2C)n(CC)c1=O | -0.505% [at 35.3 µM] |
| Fc1ccccc1-c1ccccc1 | 6.57% |
| Nc1nc(F)nc2c1ncn2[C@@H]1O[C@H](CO)[C@@H](O)[C@@H]1O | 3.62% [at 35.3 µM] |
| NC(=O)c1ncn([C@@H]2O[C@H](CO)[C@@H](O)[C@H]2O)c1N | 5.25% [at 35.3 µM] |
| NCC[C@H](O)C(=O)N[C@@H]1C[C@H](N)[C@@H](O[C@H]2O[C@H](CN)[C@@H](O)[C@H](O)[C@H]2O)[C@H](O)[C@H]1O[C@H]1O[C@H](CO)[C@@H](O)[C@H](N)[C@H]1O | -7.43% [at 0.29 µM] |
| CCn1cc(C(=O)O)c(=O)c2cc(F)c(N3CCN(C)CC3)cc21 | 3.51% [at 15.8 µM] |
| c1cc(CN2CCCCC2)cc(OCCCNc2nc3ccccc3s2)c1 | -7.57% [at 35.3 µM] |
| C=C(C)[C@@H]1CCC2=CC(=O)C[C@@H](C)[C@]2(C)C1 | -3.29% |
| C[N+](C)(C)CC[N+]1(C)Cc2c(Cl)c(Cl)c(Cl)c(Cl)c2C1 | -1.87% [at 35.3 µM] |
| CCCC(C)C(=O)O (stereo not given) | -8.2% |
| CC(C)(O)c1ccccc1 | 3.96% |
| CC(=O)N[C@@H](CCC(N)=O)C(=O)O | -4.66% [at 35.3 µM] |
| CC(C)c1ccc2oc3nc(N)c(C(=O)O)cc3c(=O)c2c1 | -3.53% [at 35.3 µM] |
| NC(=O)c1c(Cl)cccc1Cl | 9.41% |
| CC(C)N1C(=O)c2ccccc2C1=O | 4% |
| Cc1cc(C)cc(OCC2CNC(=O)O2)c1 (stereo not given) | 4.17% [at 35.3 µM] |

| Compound | viability change, negative = cytotoxic |
| --- | --- |
| O=C(O)C1CCC1 | -5.11% [at 35.3 µM] |
| CC1(C)OC(=O)Nc2ccc(Br)cc21 | 5.07% [at 35.3 µM] |
| CCCCCCCCCCCCCCCCCC(=O)OCCCCCCCCCCCCCC(C)C | -3.04% |
| CCOC(=O)Nc1ccc2c(c1)N(C(=O)CCN1CCOCC1)c1ccccc1S2 | 3.2% [at 35.3 µM] |
| CC(C=O)Cc1ccc(C(C)C)cc1 (stereo not given) | 1.56% |
| Cc1nccn1CC1CCc2c(c3ccccc3n2C)C1=O (stereo not given) | 0.227% [at 35.3 µM] |
| CCCCN(CCO)CCO | -14.9% |
| CO | 5.47% |
| CC(=O)CCc1ccc(O)cc1 | 13.9% |
| CC(C)CCOC(=O)CC(C)C | -5.46% |
| CC(C)(O)Cc1ccccc1 | 3.31% |
| CC1=CC(C)C(C=O)C(C)C1 (stereo not given) | 6.93% |
| CC(C)CCCC(C)NCCC(C)C (stereo not given) | 0.206% [at 35.3 µM] |
| CC(C)[C@H](N)C(=O)OCCOCn1cnc2c(=O)[nH]c(N)nc21 | 6.37% [at 35.3 µM] |
| OC/C=C/c1ccccc1 | -12.9% |
| C#CC(O)CCCCC (stereo not given) | -1.41% |
| CCN1CCCC1CNC(=O)c1cc(S(N)(=O)=O)ccc1OC (stereo not given) | -12.9% |
| O=C(O)c1ccc[n+]([O-])c1 | 0.243% [at 35.3 µM] |
| CCC(C(=O)NC(N)=O)c1ccccc1 (stereo not given) | 3.99% |
| CC(C)CCCCCCN | -7.46% |
